# Many of the other results were omitted from the sample, so hits are more common in it than they were.
# Sm TGR block: blocks Schistosoma mansoni thioredoxin glutathione reductase | purified TGR, DTNB reduction, TNB absorbance 405 nm | Potency, µM (doses to about 114 µM), for the others: at the highest dose activity change, negative = inhibition, most hits filed as inhibitors | 360,000 compounds, 3% hits; further: potency means the concentration at half of the fitted maximal effect; on the % scale 0 is the no-effect control and ±100 the full control effect; nearly all actives have a fitted effect of over 60% in size
#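 First, TGR (20 nM dispensed) and NADPH were mixed with compound. Second, a 15 min room-temperature incubation followed. Third, further NADPH and then DTNB were added to start the reaction. Finally, TNB absorbance was monitored kinetically.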
# FBPA Giardia inh: Giardia lamblia aldolase inhibition; 290,000 compounds, 0.71% hits; purified Giardia FBPA; AID 2451; Potency, µM (highest dose often 59.6 µM), for the others: top-dose activity, negative = inhibition, usual class: inhibitors; further: potency means the concentration at half of the fitted maximal effect; on the % scale 0 is the no-effect control and ±100 the full control effect; nearly all actives have a fitted effect of over 55% in size
#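 Giardia FBPA (40 nM reagent) was preincubated 10 min at RT with compound (up to 57.5 uM final), then substrate plus GAPDH/TPI/NAD/arsenate coupling system with diaphorase/resazurin was added; resorufin fluorescence (525/598 nm) was read after 20 min.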
# Tb PYK inh: inhibitors of Trypanosoma brucei pyruvate kinase | Q57TT1 | TbPYK enzyme, Kinase-Glo Plus ATP luminescence, 45 min | Potency, µM (titrated, usually from 76.8 µM), inactives show top-dose activity, negative = inhibition, most hits filed as inhibitors | 410,000 compounds, 0.12% hits; further: potency means the concentration at half of the fitted maximal effect; on the % scale 0 is the no-effect control and ±100 the full control effect; nearly all actives have a fitted effect of over 50% in size
#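 In this concentration-response screen, enzyme-free wells defined baseline while DMSO plates tracked drift. Each reaction combined TbPYK, substrate, compound and 130 uM ADP for 45 min at room temperature. Kinase-Glo Plus luminescence gave the signal.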
# LmPK inhibitor: inhibitors of Leishmania mexicana pyruvate kinase; AID 1721; 290,000 compounds, 0.37% hits; Potency, µM (highest dose often 57.5 µM), inactives show at the highest dose activity change, negative = inhibition, most hits filed as inhibitors; Q27686; purified LmPK, Kinase-Glo ATP luminescence, 1 h; further: potency means the concentration at half of the fitted maximal effect; on the % scale 0 is the no-effect control and ±100 the full control effect
# Target sequence (Q27686 whole entry, looked up): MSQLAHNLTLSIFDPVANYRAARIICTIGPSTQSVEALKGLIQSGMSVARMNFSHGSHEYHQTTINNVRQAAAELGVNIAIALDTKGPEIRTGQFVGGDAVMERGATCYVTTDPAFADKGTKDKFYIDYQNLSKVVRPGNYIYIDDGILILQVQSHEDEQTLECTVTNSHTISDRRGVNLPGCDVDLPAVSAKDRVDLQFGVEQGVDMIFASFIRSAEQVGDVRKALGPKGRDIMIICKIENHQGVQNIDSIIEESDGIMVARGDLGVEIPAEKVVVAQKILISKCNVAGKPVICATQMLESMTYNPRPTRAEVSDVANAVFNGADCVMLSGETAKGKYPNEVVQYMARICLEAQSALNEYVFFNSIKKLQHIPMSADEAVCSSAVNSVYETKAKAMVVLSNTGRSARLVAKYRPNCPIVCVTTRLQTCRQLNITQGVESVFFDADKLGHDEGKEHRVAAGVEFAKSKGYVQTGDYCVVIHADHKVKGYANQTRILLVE
#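 ATP generated from ADP (0.1 mM) and PEP (0.5 mM) by 0.1 nM LmPK over 1 h at room temperature (pH 7.2 imidazole buffer) was detected by coupled luciferase luminescence. Values were normalized to uninhibited and no-enzyme wells.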
# Shiga inhibitor: inhibitors of Shiga toxin in Vero cells; Vero cells, Shiga toxin protein synthesis inhibition reporter; inhibition, % at 38.7 µM; 290,000 compounds, 9.2% hits; AID 2315; in the data active means inhibition mostly above about 28%, no sharp cut-off; inactive means mostly below about 43%; further: 0% is about no effect
# Cycloheximide cs: affects cycloheximide protein synthesis inhibition readout, counter-screen | cell reporter, cycloheximide protein synthesis inhibition counterscreen | max response, % | 300,000 compounds, 12% hits; in the data active means max response mostly above about 13%, no sharp cut-off; inactive means mostly below about 14%; further: read at 38.3 µM for the half of the compounds with a filed dose; 0% is about no effect
# * marks the source's active call; other numbers are inactive results; i = inactive; ? = inconclusive; · = no result shown; + = active, no number; [ ] = remark or other dose. Unless noted, the call rests on the fitted dose curve; in most records, active means well fitted curve in the direction sought with a large enough effect; inconclusive means small, poorly fitted or top-dose-only effect, or another doubt; inactive means no such curve, though single readings can be large; an effect the other way counts as inactive or inconclusive.
SMILES,Sm TGR block,FBPA Giardia inh,Tb PYK inh,LmPK inhibitor,Shiga inhibitor,Cycloheximide cs
CCc1ccc(NC(=S)Nn2cnnc2)cc1,8%,-25%,?,-5%,-15,11
COc1ccc(/C=C(/C#N)C(=O)NC2CCCCC2)cc1Br,8%,3%,5%,3%,21,-4
Cc1c(C)c2c(c(C)c1O)CCC(C)(CCCC(C)CCCC(C)CCCC(C)C)O2 (stereo not drawn),·,-6%,-5%,·,·,·
COC(=O)c1sc(NC(=O)Cc2cccs2)nc1C,-2%,3%,-4%,-3%,70*,33*
CC(=O)N1N=C(c2ccco2)CC1c1ccc(C)cc1 (stereo not drawn),-28%,0%,-11%,-2%,20,-4
COc1ccccc1C=NNC(=O)NN=Cc1ccccc1OC,·,·,0%,·,·,·
O=[N+]([O-])c1ccc(SCCc2ccccn2)cc1,-20%,1%,-19%,-9%,50*,21*
O=C(Cn1nnc(-c2ccc(F)cc2)n1)OCC(=O)c1ccccc1,10µM*,-5%,-1%,3%,11,-1
CSc1nnc(-c2ccccc2Cl)o1,0%,5%,-5%,8%,88*,29*
CCc1ccc(OCCCC(=O)Nc2nccs2)cc1,·,-1%,-1%,3%,53*,29*
Oc1c(Br)cc(Br)cc1/C=N/c1nccs1,4µM*,·,-5%,·,·,·
O=C(Cc1ccc(Cl)cc1)NNC(=S)NC(=O)c1cccs1,0%,?,-3%,0%,34*,9
O=C(CS(=O)c1ccccc1[N+](=O)[O-])Oc1ccc(Br)cc1 (stereo not drawn),25µM*,-13%,-5%,-4%,-8,1
COc1cccc(C(=O)N2CCn3c2nc2ccccc23)c1,·,8%,-2%,1%,34,24*
CCC=CC[C@H]1C(=O)CC[C@@H]1CC(=O)OC,·,·,-1%,·,·,·
CCN(CC)c1ccc(/C=N/N2CCN(Cc3ccccc3)CC2)c(O)c1,-14%,-9%,-4%,7%,-11,-3
O=C(OCc1nc2ccccc2s1)c1ccco1,4%,1%,-2%,-3%,90*,36*
O=C(CN1C(=O)NC2(CCCCCCC2)C1=O)Nc1ccc(Cl)cc1,5%,·,-5%,·,·,·
CCOC(=O)COn1c(=O)c(-c2ccc(F)cc2)[n+]([O-])c2ccccc21,89µM*,?,0%,3%,-1,-4
O=C(CCN1C(=O)C2CCCCC2C1=O)N1CCN(S(=O)(=O)c2cccc(F)c2)CC1 (stereo not drawn),56µM*,·,1%,·,·,·
O=C(CN1CCCCCC1)Nc1cccc(Br)c1,3%,-16%,6%,-5%,-11,-1
CCOCCCn1c(SCC(=O)NCc2ccco2)nc2c(sc3ccccc32)c1=O,-22%,-6%,·,7%,46,32*
COc1ccc(NC=O)c(C(=O)CCNC(C)=O)c1,·,2%,·,·,-13,-2
COCCn1c(SCc2nc3ccccc3s2)nc2ccccc21,-4%,-7%,-10%,-4%,147*,37*
O=C1CCCC2CCCCN12 (stereo not drawn),·,6%[188 µM],·,·,i,1
SMILES,Sm TGR block,FBPA Giardia inh,Tb PYK inh,LmPK inhibitor,Shiga inhibitor,Cycloheximide cs
C/C(=N/NS(=O)(=O)c1ccc(Cl)cc1)c1ccncc1,28µM*,-4%,-5%,1%,-6,-1
COc1ccc(-n2c(=O)c3c(c4cc(OC)ccc4n3C)n(Cc3ccc(F)cc3Cl)c2=O)cc1,0%,·,7%,·,·,·
Cc1ccc(-c2nnc(SCC#CCOC(=O)c3cccs3)o2)cc1,-20%,-10%,-1%,1%,39,8.6*
COc1cc(/C=N/NC(=O)COc2ccccc2C)ccc1OC(=O)c1cccs1,14%,7%,3%,1%,0,-6
CCc1ccc(C(C)NC(=O)COC(=O)c2ccc(-n3cnnn3)cc2)cc1 (stereo not drawn),·,·,-1%,·,·,·
COc1ccc(-c2csc(NC(=O)C3=COCCO3)n2)cc1OC,3%,·,1%,·,·,·
CCc1ccc(NC(=S)Nc2cc(C(=O)O)ccc2N2CC3CC(C2)c2cccc(=O)n2C3)cc1 (stereo not drawn),-36%,-10%,-1%,2%[11.5 µM],70*,35
COc1ccc(-n2c3c(cc(-c4nc(-c5ccc(C)cc5)cs4)c2=O)C(=O)CC(C)(C)C3)cc1,6%,·,-1%,·,·,·
Cc1ccc(-c2nnn(CC(=O)N3CCCCC3)n2)cc1,-6%,-4%,0%,7%,·,19*
COC(=O)c1ccc(NC(=O)c2ccc(CN3CCOCC3)cc2)cc1,3%,2%,?,-5%,-3,1
O=C(O)CCC(=O)Nc1ccc(Br)cn1,-27%,1%,1%,11%,-13,-5
O=C(N/N=C/c1ccncc1)c1ccc2c(c1)OCO2,0%,0%,2%,-3%,76*,24*
CC(=O)CCc1ccc(OCCCCn2cncn2)cc1,-3%,-5%,-5%,-6%,51*,20*
CCn1nnc2cc(C(=O)Nc3ccc(C)c(Cl)c3)ccc21,3%,·,2%,·,·,·
Cc1ccc(/C=C(\C#N)C(=O)NCCN2CCOCC2)cc1,-6%,-2%,-6%,0%,-8,-9
Cc1ccc(SCC(=O)OCC(=O)N2CCN(C(=O)c3ccco3)CC2)c(C)c1,45µM*,·,1%,·,·,·
COc1cccc(/C=N/NC(=O)c2nc(-c3ccccc3)cc(-c3ccccc3)n2)c1O,-6%,-12%,-9%,0%,13,15*
O=[N+]([O-])c1ccccc1S(=O)c1ccccc1[N+](=O)[O-],·,·,-4%,·,·,·
CC(=O)Nc1ccccc1OCc1nnc(-c2cccs2)o1,4%,7%,-9%,-1%,21,7
c1ccc(N=C2SCCCS2)cc1,·,·,-4%,·,·,·
CNC(=O)c1csc(-c2ccc(C)cc2)n1,8%,4%,-9%,-10%,45*,24*
CSc1ccccc1C(=O)Nc1ccc2c(c1)OCO2,-16%,-9%,-2%,-22%,26*,23*

# High-throughput results deposited in PubChem by National Center for Advancing Translational Sciences (NCATS).
